Marburg entry inh: inhibitors of Marburg virus binding or cell entry | Marburg virus pseudotyped entry inhibition, cell reporter | Potency, µM (series often up to 37.8 µM), usual class: inhibitors | actives 1.8% (n = 300,000) | AID 540276; calls by dose curve; tested in HEK293 cells
FMDV inh: blocks foot and mouth disease virus; FMDV antiviral cell-based qHTS; Potency, µM (series often up to 57.9 µM), usual class: inhibitors; actives 1.2% (n = 410,000); calls by dose curve; tested in HEK293T cells; also: read-out not given here; nearly all actives have a fitted effect of over 45% in size
SARS PLP yeast: blocks SARS-CoV papain-like protease in a yeast assay | S. cerevisiae expressing SARS-CoV PLpro, growth rescue | Potency, µM (series often up to 32.9 µM), usual class: activators | actives 0.19% (n = 330,000); calls by dose curve; also: nearly all actives have a fitted effect of over 55% in size
HCMV inh: human cytomegalovirus inhibition; actives 4.5% (n = 410,000); activity change, negative = inhibition, % at 57.5 µM; HFF cells, HCMV-luciferase reporter, 72 h; hits give low values; AID 1259415; in the data active = activity change below about -60%; inconclusive = no clear call, values can overlap the other calls; inactive = above about -39%
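Cell-based, HFFs, 1000 cells/well, 16 h 37C; cpds in DMSO + HCMV-luc, MOI 1 PFU/cell; 72 h 37C; OneGlo luminescence after 5 min RT; norm. to buffer vs Salinomycin 10uM.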
LASV entry inh: Lassa virus entry inhibition; AID 540256; Potency, µM (titrated, usually from 37.9 µM), most hits filed as inhibitors; Lassa virus pseudotype entry inhibition, cell reporter; actives 1.2% (n = 300,000); calls by dose curve; tested in HEK293 cells; also: nearly all actives have a fitted effect of over 50% in size
HCV inh: inhibitors of hepatitis C virus infection | Huh7.5.1 HCVcc-Cre infection, luciferase reporter, 44 h | actives 3.4% (n = 340,000) | Potency, µM (doses to about 41.8 µM), usual class: inhibitors; active = well fitted inhibition curve with a large enough effect; inconclusive = small, poorly fitted or top-dose-only effect, or another doubt; inactive = no such curve, though single readings can be large or run the other way
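Whole-lifecycle infectious HCVcc-Cre system; cells 1,000/well, compound then virus (~0.5 moi) added 4 h after plating, 44 h culture. Luciferase read 15 sec following 15 min substrate incubation, room temp.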
Of the large screens only hits and unclear results are named; the others gave an inactive call; ! = repeats disagree. A selection: hits, their analogues and other compounds. The true share with any hit is near 8%.

Cc1ccc2ccc(C(Nc3cccc(C(F)(F)F)c3)c3cccnc3)c(O)c2n1 (centres undefined)	SARS PLP yeast 10µM, HCV inh inconclusive (no result: Marburg entry inh, LASV entry inh)
COc1cc(CNCCN2CCOCC2)ccc1OCc1cccc(Cl)c1	Marburg entry inh inconclusive, LASV entry inh inconclusive, HCV inh 8.91µM
COc1ccc2c3c(n(C)c2c1)[C@@H](CO)N(C(=O)NC1CCCCC1)CC31CCN(C)CC1	none (no result: Marburg entry inh, FMDV inh, SARS PLP yeast, LASV entry inh, HCV inh)
COc1cccc(CN(C)C(=O)c2cc(-c3ccc(F)cc3)nc3ccccc23)c1	Marburg entry inh inconclusive, LASV entry inh inconclusive, HCV inh 32µM (no result: HCMV inh)
COc1ccc2c(c1)[C@@H](NC(C)=O)[C@H](C)[C@@H](c1ccccc1)N2C(C)=O	none (no result: Marburg entry inh, FMDV inh, SARS PLP yeast, LASV entry inh, HCV inh)
Cc1[nH]c2ccccc2c1/C=N/NC(=O)c1cccc(F)c1	none (no result: Marburg entry inh, LASV entry inh)
COc1ccccc1-n1c(-c2ccccc2)c[nH]c1=S	none (no result: Marburg entry inh, LASV entry inh)
CCOc1ccc2oc(C(=O)NC3CCN(Cc4ccccc4)CC3)c(C)c2c1	Marburg entry inh inconclusive, FMDV inh inconclusive, HCMV inh inconclusive, LASV entry inh 11µM, HCV inh inconclusive
COc1cc2c(C#Cc3cccnc3)c(-c3ccsc3)oc(=O)c2cc1OC	HCV inh 6.3µM (no result: Marburg entry inh, LASV entry inh)
COc1ccc(-c2nc(CCNC(=O)c3ccco3)cs2)cc1OC	Marburg entry inh inconclusive, HCMV inh -101, LASV entry inh inconclusive, HCV inh inconclusive
O=C(Nc1ccc2nccnc2c1)Nc1ccccc1Cl	Marburg entry inh inconclusive
C=CCNC(=O)c1onc(CSc2ccccc2)c1C(=O)NCC=C	none (no result: Marburg entry inh, SARS PLP yeast, LASV entry inh)
COc1ccc(NC(=O)COc2cc(O)c3c(c2)OC(C)(C)CC3=O)cc1	HCV inh 2.8µM (no result: Marburg entry inh, LASV entry inh)
O=C(Nc1ccc(S(=O)(=O)N2CCOCC2)cc1)C1CC(=O)N(c2ccc(F)cc2)C1 (centres undefined)	Marburg entry inh inconclusive
Cc1[nH]c2ccccc2c1C(=O)COC(=O)c1cccc(S(=O)(=O)N2CCCCC2)c1	Marburg entry inh inconclusive, HCMV inh -78, LASV entry inh inconclusive, HCV inh inconclusive
O=C1CC[C@@H](CN(Cc2cccnc2)C2CCN(c3ccc(NC(=O)c4cnccn4)cc3)CC2)N1	none (no result: Marburg entry inh, SARS PLP yeast, HCMV inh, LASV entry inh, HCV inh)
O=c1oc2c(O)c(O)cc3c(=O)oc4c(O)c(O)cc1c4c23	Marburg entry inh 4.11µM, SARS PLP yeast 1.41µM, LASV entry inh inconclusive (no result: HCMV inh)
Oc1ccc(COc2cccc3ccccc23)c2cccnc12	none (no result: Marburg entry inh, FMDV inh, HCMV inh, LASV entry inh, HCV inh)
COc1cccc(OCC(Cn2c(C)nc3ccccc32)OC(C)=O)c1 (centres undefined)	Marburg entry inh inconclusive, HCMV inh -70, LASV entry inh inconclusive, HCV inh inconclusive
Cn1cc(/C=N/NC(=O)c2cccc([N+](=O)[O-])c2)c2ccccc21	HCV inh 10µM
Cc1ccc(S(=O)(=O)CCc2nc3ccccc3[nH]2)cc1C	none (no result: LASV entry inh)
COc1ccc2cc(-c3cc(C(=O)O)c4ccccc4n3)ccc2c1	Marburg entry inh 0.71µM, FMDV inh 10µM, HCMV inh -61, LASV entry inh 0.35µM
CCc1nn(CC(=O)NCc2ccccc2)c(=O)c2cccn12	Marburg entry inh inconclusive, LASV entry inh 11µM (no result: SARS PLP yeast, HCV inh)
O=C(N[C@H](c1ccccc1)C1CCCC=C1c1ccccc1)C(F)(F)F (some centres undefined)	none (no result: FMDV inh, SARS PLP yeast, HCMV inh, LASV entry inh, HCV inh)
CCN(CC)CCCNC(=O)c1sc2ncn(CC(=O)Nc3ccc(C)c(Cl)c3)c(=O)c2c1C	HCMV inh -63, HCV inh 14µM (no result: Marburg entry inh, LASV entry inh)
Cc1ccc(C(=O)OCC(=O)NCc2ccccc2)cc1S(=O)(=O)N1CCCCC1	none (no result: Marburg entry inh, LASV entry inh)
CC(c1ccccc1)n1c(SCC(=O)N2CC(=O)Nc3ccccc32)nc2ccccc2c1=O (centres undefined)	Marburg entry inh inconclusive, FMDV inh inconclusive, HCMV inh -81.4, LASV entry inh inconclusive, HCV inh inconclusive
CCOC(=O)c1ccccc1NC(=O)CSc1nc(=O)[nH]c2c1CCC2	none (no result: Marburg entry inh, SARS PLP yeast, HCV inh)
Cc1ccc(N2CCN(C(=O)c3c4c(nc5ccccc35)C(=O)N(C3CCCCC3)C4)CC2)c(C)c1	LASV entry inh inconclusive (no result: Marburg entry inh, SARS PLP yeast, HCV inh)
Cc1nn(S(=O)(=O)c2ccc(Cl)cc2)c(C)c1Sc1ccc([N+](=O)[O-])cc1	Marburg entry inh inconclusive, FMDV inh inconclusive, HCMV inh -78, LASV entry inh inconclusive, HCV inh inconclusive
C=C1C(=O)O[C@@H]2C[C@@H](C)[C@@H]3C=CC(=O)[C@@]3(C)[C@@H](O)[C@H]12	FMDV inh 8.9µM!, HCMV inh -100, HCV inh 1.4µM (no result: Marburg entry inh, LASV entry inh)
CC(=O)SC1CC2=CC(=O)CCC2(C)C2CCC3(C)C(CCC34CCC(=O)O4)C12 (centres undefined)	HCMV inh -63.2, HCV inh inconclusive
COc1cc(N)c2ncccc2c1Cl	none (no result: SARS PLP yeast)
CC(Sc1nc(-c2ccc(F)cc2)cs1)C(=O)N1c2ccccc2CC1C (centres undefined)	Marburg entry inh inconclusive, FMDV inh inconclusive, LASV entry inh inconclusive, HCV inh 22µM
COc1cc2c(C#CCCCO)c(-c3ccsc3)oc(=O)c2cc1OC	HCMV inh -61, HCV inh 3.2µM (no result: Marburg entry inh, LASV entry inh)
O=C(CN1CCN(C2CCCCC2)CC1)Nc1ccc(Br)cc1	HCV inh 10µM
COC(=O)c1ccccc1NC(=O)c1ccc(NS(C)(=O)=O)cc1	HCV inh 11µM
CCOc1ccc(S(=O)(=O)Nc2cccc(N(C)S(C)(=O)=O)c2)cc1	LASV entry inh inconclusive, HCV inh 10µM
C[C@@H]1C[C@@H]2OC(=O)[C@]3(C)[C@H]2[C@@H](OC3(C)O)[C@]2(C)C(=O)C=C[C@H]12 (some centres undefined)	none (no result: Marburg entry inh, LASV entry inh)
Cc1ccc(NC(=S)Nc2ccc(OC(F)F)c(Cl)c2)cc1F	HCMV inh inconclusive, HCV inh 13µM
CN1C(=O)[C@]2(c3ccccc31)[C@H]1CCCC=C1C(C#N)=C(N)C2(C#N)C#N	none (no result: FMDV inh, SARS PLP yeast, HCMV inh, LASV entry inh, HCV inh)
c1cncc(OC2CCN(Cc3ccc4c(c3)CN(Cc3ccc5c(c3)OCCO5)CCO4)CC2)c1	none (no result: Marburg entry inh, SARS PLP yeast, HCMV inh, LASV entry inh, HCV inh)
S=c1sc2c(Cl)ncnc2n1-c1ccccc1	Marburg entry inh 23.1µM, FMDV inh inconclusive, LASV entry inh 23.1µM, HCV inh 3.98µM
CCc1cccc(C)c1NC(=O)CN1CCN(Cc2ccccc2Cl)S1(=O)=O	none (no result: Marburg entry inh, SARS PLP yeast, HCV inh)
CCCOc1ccc(Oc2nc(NCC(C)C)nc(N(C)C)n2)nn1	none (no result: SARS PLP yeast, HCV inh)
Cc1ccc(CNC(=O)Cc2ccc(-n3c(=O)[nH]c4ccsc4c3=O)cc2)cc1	HCMV inh -62, LASV entry inh inconclusive
Oc1ccc(/C=N/Nc2cc(N3CCOCC3)nc(N3CCOCC3)n2)cc1	Marburg entry inh 6.51µM, HCV inh inconclusive (no result: FMDV inh, SARS PLP yeast)
